Screening data (PubChem BioAssay)
Hits are enriched below; roughly 3% of the tested compounds scored in any of these assays.
CF NFkB block: inhibitors of PAF-induced NF-kB signaling, primary screen, cell-based, GFP fluorescence, uHTS; KKLEB NF-kB-GFP reporter, GFP fluorescence overnight; inhibition, % at 5 µM; 360,000 compounds, 0.86% hits;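 active = at least 50% inhibition at 5 µM, scaled per plate between neutral and stimulator controls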;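 also: PAF is a Pseudomonas aeruginosa culture filtrate used as stimulus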
HIF-2a inh: HIF-2a reporter inhibitors, primary screen, luminescence, 786-0 RCC cells | 786-0 RCC cells HIF-2a reporter, luciferase luminescence, overnight | inhibition, % at 18.8 µM | 360,000 compounds, 0.72% hits | AID 624352, 2012;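 active = inhibition of the luminescence signal of 40% or more relative to plate controls, in a single-dose primary screen at 18.75 µM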
MITF TRPM1 inh: inhibitors of MITF-dependent TRPM1 promoter reporter, primary screen, cell-based, SK-MEL-5, single point, luciferase; SK-MEL-5 TRPM1 promoter luciferase, 24 h; inhibition, % at 12.5 µM; 330,000 compounds, 0.83% hits;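 active = mean inhibition across replicates of 60% or more, whatever share of single replicates reaches that level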
ABHD5 PLIN5 PPI: ABHD5-PLIN5 interaction inhibitors, primary screen, cell lysate, split luciferase complementation, luminescence; Perilipin-5 (Homo sapiens) + 1-acylglycerol-3-phosphate O-acyltransferase ABHD5 (Homo …; Split G. princeps luciferase complementation, 4 h; inhibition, % at 4 µM; 360,000 compounds, 0.78% hits; AID 602281, 2012;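 active = inhibition above the mean inhibition across every tested compound plus 3 SD, cut at about 22% in these data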
Target sequence (Q00G26 whole entry, looked up): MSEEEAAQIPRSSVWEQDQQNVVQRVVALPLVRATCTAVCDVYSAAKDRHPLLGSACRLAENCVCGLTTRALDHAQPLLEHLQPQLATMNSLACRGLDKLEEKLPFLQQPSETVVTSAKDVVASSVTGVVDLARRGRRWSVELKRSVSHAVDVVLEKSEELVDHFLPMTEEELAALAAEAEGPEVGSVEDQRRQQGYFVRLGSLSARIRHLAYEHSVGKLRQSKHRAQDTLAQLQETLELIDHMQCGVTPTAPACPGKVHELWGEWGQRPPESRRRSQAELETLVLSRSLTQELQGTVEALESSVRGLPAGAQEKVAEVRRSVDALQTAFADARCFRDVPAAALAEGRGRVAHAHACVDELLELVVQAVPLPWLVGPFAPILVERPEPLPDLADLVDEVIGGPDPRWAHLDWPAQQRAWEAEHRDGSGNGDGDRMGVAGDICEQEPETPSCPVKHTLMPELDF
Target sequence (Q8WTS1 whole entry, looked up): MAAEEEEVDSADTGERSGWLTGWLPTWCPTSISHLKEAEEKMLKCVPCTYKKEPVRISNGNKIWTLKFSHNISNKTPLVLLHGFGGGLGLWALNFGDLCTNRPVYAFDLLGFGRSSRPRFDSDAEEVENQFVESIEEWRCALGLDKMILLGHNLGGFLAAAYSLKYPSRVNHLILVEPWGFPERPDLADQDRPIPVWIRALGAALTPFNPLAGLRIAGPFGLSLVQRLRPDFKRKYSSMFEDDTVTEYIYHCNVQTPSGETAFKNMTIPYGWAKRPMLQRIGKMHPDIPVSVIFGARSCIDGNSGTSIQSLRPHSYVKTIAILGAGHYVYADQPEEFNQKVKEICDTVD
KKLEB tox: cytotoxicity in KKLEB CF airway cells, primary screen, cytotoxicity control for CF NF-kB inhibitor project, cell-based, uHTS, fluorescence assay plates; KKLEB CF airway cells viability, ATPlite luminescence, overnight; stronger effect = lower value; cells stimulated with P. aeruginosa culture filtrate; 360,000 compounds, 0.36% hits; activity change (cytotoxicity), % at 5 µM;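 active = corrected activity change at or below -50% at 5 µM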
Peg3 promoter: Peg3 promoter-driven luciferase inhibitors, primary screen, cell-based, HeLa, luciferase luminescence | HeLa PEG-Prom luciferase reporter, overnight | inhibition, % at 20 µM | 360,000 compounds, 1.7% hits | AID 588405, 2011;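 active = inhibition of at least 50% at 20 µM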
A number is an active result; n = inactive; x = not tested or not shown.

SMILES	CF NFkB block	HIF-2a inh	MITF TRPM1 inh	ABHD5 PLIN5 PPI	KKLEB tox	Peg3 promoter
CN1CCN(c2ccc(Cl)cc2NC(=O)c2cccc(S(=O)(=O)N(C)C)c2)CC1	n	n	n	n	n	n
O=C(COc1ccccc1-c1ccccc1)N/N=C/c1ccc2ccccc2c1	62.4	n	n	n	n	n
COc1ccc(OCC(=O)Nc2cccc(NC(=O)COc3ccc(OC)cc3)n2)cc1	n	n	n	n	-62.9	n
O=C(O)c1cc2[nH]c3c(c2cc1Cl)CCCC3	n	n	n	n	n	n
O=C(O)CNC(=O)C(CS)Cc1ccccc1 (stereo unspecified)	55	n	n	n	n	n
COC(=O)Nc1nc2ccc(C(=O)c3cccs3)cc2[nH]1	60	n	n	n	n	n
Cc1cc(C)c2c(c1)/C(=N/Nc1ccc(S(N)(=O)=O)cc1[N+](=O)[O-])CCC2	n	n	n	n	n	61
CCCCOc1ccc(-c2cc(C(F)(F)F)c(C#N)c(SCC(=O)O)n2)cc1	n	n	n	n	n	n
CSc1nc(NCCN(C)C)c2sc3nc(-c4ccco4)c4c(c3c2n1)CCC4	n	n	n	n	n	106
CCCCC(=O)O[C@]1(C(=O)CO)CC[C@H]2[C@@H]3CCC4=CC(=O)CC[C@]4(C)[C@H]3[C@@H](O)C[C@@]21C	57.4	n	n	n	n	n
CCOc1ccc(CCN2C(=S)N([C@@H](Cc3ccc(O)cc3)CN3CCC[C@@H]3CN3C(=S)NC[C@@H]3Cc3ccccc3)C[C@@H]2Cc2ccc(O)cc2)cc1	n	n	x	n	n	n
O=C(/C=C/Nc1ccc(F)cc1F)c1ccco1	n	n	n	n	-57.6	n
CCOC(=O)c1c(C)oc2c1C(=O)c1ccccc1C2=O	76	n	97	n	n	n
COC(=O)[C@]12CCCCC=C1N(CCC1=CCCCC1)C(=O)[C@H](CC(=O)NCc1ccc(C)o1)C2	x	n	x	n	x	x
CCn1c2c(c(=N)c3c1CCC3)CCCC2	n	n	x	n	n	n
CCOC1=C2[C@H](c3ccccc3)N(S(=O)(=O)c3ccc(C)cc3)C(C(C)(C)C)[C@H]2C(C#N)(C#N)C(C#N)(C#N)C1 (stereo partly specified)	67	49	x	n	n	78
S=C(NCc1ccccn1)NN=Cc1ccccn1	n	n	69.9	n	n	n
COc1cc(/C=C/C(=O)O)ccc1O	n	n	x	n	n	n
O=C(CCN1C(=O)/C(=C/c2ccccc2)SC1=S)Nc1ccccn1	n	n	n	n	n	n
CN(C)CCNC(=O)c1ccc(Sc2ccc(Br)cc2)c([N+](=O)[O-])c1	n	n	n	n	n	94
Cc1ccc(NC(=O)C(C)OC(=O)c2ccc(Cl)nc2)cc1S(=O)(=O)N1CCOCC1 (stereo unspecified)	n	n	n	n	n	n
O=C(Nc1cccc(S(=O)(=O)N2CCCCC2)c1)C1CCCN1S(=O)(=O)c1ccccc1F (stereo unspecified)	n	n	n	n	n	n
COc1ccc(-c2cn(CCc3c[nH]c4ccccc34)nn2)cc1	n	n	n	n	n	n
Nc1nc(N)c2cc(Sc3ccc4ccccc4c3)ccc2n1	n	n	x	n	n	106.6
CCOc1cc(/C=C/C(=O)Nc2ccc(C(=O)NCCN(CC)CC)cc2)ccc1OCC(C)C	n	n	83	n	n	104
SMILES	CF NFkB block	HIF-2a inh	MITF TRPM1 inh	ABHD5 PLIN5 PPI	KKLEB tox	Peg3 promoter
O=C(NNC(=S)NC(=O)c1sc2ccccc2c1Cl)c1ccc(Cl)cc1	76	n	n	n	-65	n
COc1ccccc1-c1nnc(SC(C(=O)c2c[nH]c3ccccc23)c2ccccc2)n1C (stereo unspecified)	n	n	n	n	n	54
CCOc1ccc(NC(=O)CC2C(=O)N(c3ccc(OCC)cc3)C(=S)N2C2CC2)cc1 (stereo unspecified)	n	n	n	n	n	n
COc1ccc(Nc2ccc3c(c2)=NC2(CCCCC2)[N+]=3[O-])cc1	64	n	86	n	n	95
CN1CCN(c2ccc(CNC(=O)c3cccc4c(-c5ccc(F)c(F)c5)coc34)cc2)CC1	n	n	x	n	n	72.9
Cc1cnc(C(=O)OCC(=O)N2c3ccccc3NC(=O)C2(C)C)cn1	n	n	n	n	n	n
COc1ccc2sc(-c3ccccc3OC)c(-c3ccc(OCCN(C)C)cc3)c2c1	n	n	n	n	n	89.0
COc1ccc(C(=O)Nc2ccccc2C(=O)N/N=C/c2cccc3ccccc23)cc1	n	n	n	n	-88	n
COC(=O)[C@]1(C)N[C@H](CN(C)C(=O)c2ccc(C)cc2)[C@@H]2C(=O)N(Cc3ccccc3)C(=O)[C@@H]21	n	n	n	n	n	n
CCOC(=O)C1=C(C)NC(C)=C(C(=O)OCC)C1C(=O)OCC(N)=O	n	n	n	n	n	n
CCCSc1nc2c(cnn2-c2ccc(C)cc2)c(=O)[nH]1	n	n	n	n	n	61
CC(Nc1ccccc1CO)C(=O)Nc1cccc(Cl)c1Cl (stereo unspecified)	n	n	n	n	n	52
COc1ccc(-n2ncc3c(N4CCN(c5cccc(C)c5C)CC4)ncnc32)cc1	n	n	x	n	n	68
Cc1oc2c(c1C(=O)c1ccccc1)C(=O)C(=O)c1ccccc1-2	88	88	n	n	n	108
COc1ccc2ccccc2c1/C=N/NC(=O)c1nnn(-c2nonc2N)c1C(C)C	n	n	n	n	n	n
O=C(C#Cc1cccc([N+](=O)[O-])c1)c1ccccc1	97	n	82	30	-64	107
COC(=O)c1ccc(OC(=O)CS(=O)c2ccccc2[N+](=O)[O-])cc1 (stereo unspecified)	n	n	n	n	n	n
CN(CCNC(=O)c1c[nH]c2c1ccc1ccccc12)CCNC(=O)c1c[nH]c2c1ccc1ccccc12	n	n	n	n	n	97
COc1ccc(C(=O)c2ccc(N(C)C)cc2)c(OC)c1	n	n	n	n	n	n
Cc1ccc(S(=O)(=O)NCCC(=O)NNC(=O)COc2ccccc2Cl)cc1C	n	n	x	n	n	n
O=C(CS(=O)c1ccc(C(F)(F)F)cc1[N+](=O)[O-])Oc1ccccc1 (stereo unspecified)	57.4	n	87.5	n	n	79.5
Oc1ccc(N=Nc2ccc3c(c2)OCCO3)c(O)c1	n	n	n	n	n	n
CC(C)S(=O)(=O)N1CCCC(c2cc(C(=O)Nc3ccc(F)c(Cl)c3)no2)C1 (stereo unspecified)	n	n	x	n	n	n
CC(C)Oc1ccc(C(CCN)C2CCCCC2)cc1 (stereo unspecified)	n	n	88	n	n	105
CC(C)(C)n1nnnc1C(c1cccnc1)N1CCN(c2cccc(C(F)(F)F)c2)CC1 (stereo unspecified)	n	n	n	n	n	n
Cn1c(CNc2cccc(Cl)c2)nnc1SCC(=O)OC1CCCCC1	n	n	n	n	n	n
